64 molecules from PubChem BioAssay AID504582 (Broad Institute, 2011) can be followed below.

Out of some 340,000 compounds screened, about 2,300 (0.68%) were called active. The full list was thinned out, with actives kept by preference. Unmarked numbers belong to inactive results. No stated cut-off is given here; in the data, active means growth rescue above about 28% (passing the limit was not always enough); inconclusive means no clear call, values can overlap the other calls.

This assay can be described thus: rescue of yeast from PfHsp40 toxicity, primary screen, S. cerevisiae, ATP luminescence (AID 504582).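 Further: yeast W303a lacking pdr1 and pdr3 grown in galactose medium; growth measured after three days at 30 °C.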 As to conditions: S. cerevisiae expressing PfHsp40, growth rescue, at 12.5 µM, active compounds read high.
With `CCOC(=O)C1CCCN(C(=O)CN(c2ccc(OC)cc2)S(=O)(=O)c2c(C)noc2C)C1` (centres undefined), the growth rescue was 0.46%.
In the case of `S=c1[nH]nc(-c2ccco2)n1/N=C/c1ccc(Br)s1` it was 152% (active); in that of `CC(=O)C(C)n1cnc2scc(-c3ccc(C)cc3)c2c1=O` (centres undefined), 0.285%; in that of `CCCC(C(=O)n1nc(C)cc1C)C(NS(=O)(=O)c1ccc(C)cc1)c1ccccc1` (centres undefined), 5.61%.
In the case of `O=C(NN=Cc1ccccc1O)NN=Cc1ccccc1O` it was -0.914%; in that of `CCc1cc2c(=O)c(-c3ccon3)c(N)oc2cc1OC`, -0.783%.
In the case of `CC1=CC(C)(C)N(C(=O)CSc2nccn2C)c2cc(C)ccc21` it was -0.0285%; in that of `CSc1ncccc1C(=O)NCc1ccccc1Cl`, 1.68%; in that of `Cc1cccc(-c2oc3ccc(-c4ccc5c(c4)OCO5)cc3c2C#Cc2cncn2C)c1`, 0.141%.
Take `Cc1ccc2c(c1)N(C(=O)CCC(=O)NCc1cccnc1)CCO2`: the growth rescue was -1.04%.
Next, `COc1ccccc1/C=N/N1CCN(Cc2ccccc2Cl)CC1`: -1.43%.
Next, `O=C(NNC(=S)NC(=O)c1cn(-c2ccccc2)nc1-c1ccccc1)c1ccncc1`: 117% (active); `O=S(=O)(Cc1ccccc1)c1nc2ccccc2n1Cc1ccccn1`: -1.91%.
In the case of `CCC1CCCCN1CCNC(=O)c1[nH]c(C)c(C(C)=O)c1C` (centres undefined) it was -0.34%.
Consider `O=C(CN1C(=O)C2C3C=CC(C3)C2C1=O)Nc1nc(-c2ccccn2)cs1` (centres undefined), for which the growth rescue is -0.446%.
In the case of `CC(=O)c1cccc(NC(=S)N2CCN(S(C)(=O)=O)CC2)c1` it was -0.215%.
In the case of `CCCCC(C(=O)NC(C)(C)C)N(Cc1ccccc1)C(=O)c1snc(C(N)=O)c1N` (centres undefined) it was 59.5% (active).
For `COc1ccc(N2CCN(c3ccc([N+](=O)[O-])cc3Cl)CC2)cc1`, the growth rescue was -0.626%.
Next, `COCc1c(N)c(C)nc(Cl)c1C#N`: 51% (active); `Cc1ccccc1Nc1c([N+](=O)[O-])ccc2nonc12`: -0.179%.
Next, `O=C(N/N=C/c1ccc(Cl)c(Cl)c1)c1ccc2nc[nH]c2c1`: 0.517%; `O=S(=O)(NC1CC1)c1ccc(Cl)cc1`: -0.92%.
In the case of `CC1=C(C)CC(C(=O)NNC(=O)c2ccccc2O)C(C(=O)O)C1` (centres undefined) it was 1.17%; in that of `COc1cc(/C=C2\Oc3ccc(C#Cc4ccc(O)cc4)cc3C2=O)cc(OC)c1`, -1.52%; in that of `COc1cc(C)ccc1OCC(=O)OCC(=O)c1ccc[nH]1`, 62.4% (active).
`COc1ccc(NCCc2ccccn2)cc1`: the growth rescue was -0.895%.
In the case of `c1ccc(C(=NNc2nc3ccccc3s2)c2ccccn2)cc1` it was 223% (active); in that of `NC(=O)NC(=O)CSc1nc2cc([N+](=O)[O-])ccc2n1-c1cccc(C(F)(F)F)c1`, 0.555%.
In the case of `COc1ccc2sc(-c3ccc(S(C)(=O)=O)cc3)c(C#Cc3cncn3C)c2c1` it was -1.56%; in that of `Cc1ccc(C(=O)OC2CCCN(C)C2)cc1` (centres undefined), -1.37%.
Next, `Cc1onc(-c2c(Cl)cccc2Cl)c1C(=O)NNC(=O)c1c(-c2c(Cl)cccc2Cl)noc1C`: -0.106%; `COCCNc1nc(-n2nc(C)cc2C)nc2sc3c(c12)CCCC3`: 111% (active); `Cc1cc(NC(=O)CN2CCCC(C)C2)n(-c2nc3ccccc3s2)n1` (centres undefined): -1.25%.
For `CCc1ccc(NC(=O)N[C@H](C(=O)O)C(C)CC)cc1` (some centres undefined), the growth rescue was -0.138%.
With `CC(=O)c1ccc(OCC(O)CN2CCN(S(=O)(=O)c3cccc(Br)c3)CC2)cc1` (centres undefined), the growth rescue was 26.4% (active).
In the case of `CCCCNC(=O)N(O)C1N(/N=C/c2ccc(N(C)C)cc2)C(=S)SC1(C)C` (centres undefined) it was -1.02%; in that of `CC(=O)c1c(C)[nH]c(C(=O)NCc2ccc(C)cc2)c1C`, -0.188%; in that of `Cc1ccc2[nH]c(C)c(CCNC(=O)NC3CCCCC3)c2c1`, -0.354%.
Next, `COC(=O)/C=C\C(=O)Nc1cccc([N+](=O)[O-])c1`: 233% (active); `Cn1cc(Cl)c(C(=O)NNC(=S)Nc2cccc(Cl)c2)n1`: -0.14%; `Cc1ccc(S(=O)(=O)N2CCOCC2)cc1C(=O)Nc1ccccc1N1CCCC1`: 0.57%.
On to `O=C1C2(Cl)C3(Cl)C4(Cl)C(Cl)(Cl)C5(Cl)C3(Cl)C1(Cl)C5(Cl)C24Cl` (centres undefined), for which the growth rescue was 78.8% (active).
In the case of `CC1(C)CN(c2ccc(-c3ccnc4ncnn34)cc2)C1=O` it was -1.84%.
Next, `CCc1cc(C(=O)c2ccc(OC)cc2)c(NC(=O)CN2CCN(C)CC2)s1`: -1.5%.
Next, `CC(NC(=O)c1ccco1)C(=O)Nc1nc(-c2ccccn2)cs1` (centres undefined): -0.236%.
Regarding `O=C(N[C@@H](Cc1c[nH]c2ccccc12)C(=O)O)OCC1c2ccccc2-c2ccccc21`, the growth rescue is -1.08%.
`O=C(CCC(=O)N1CCCC1)Nc1ccc([N+](=O)[O-])cc1`: the growth rescue was -0.401%.
As for `O=C(N/N=C/c1sc(N2CCCCC2)nc1-c1cccs1)c1cccnc1`, the growth rescue is 140% (active).
Next, `COc1ccc(NC(=O)N2CCCC(c3nc(-c4ccc(F)cc4)no3)C2)cc1` (centres undefined): 0.883%; `Cc1nn(Cc2ccccc2Cl)c(C)c1NC(=O)Cn1nc([N+](=O)[O-])c(Cl)c1C`: -0.0385%; `CCOC(=O)c1ccc(N2C(=O)CC(N3CC(C)OC(C)C3)C2=O)cc1` (centres undefined): -0.556%.
In the case of `CCOC(=O)Cc1csc(SCC(=O)Nc2ccc(C)cc2F)n1` it was 0.85%; in that of `FC(F)(F)c1ccnc(Oc2ccc(C3=NCCS3)cc2)c1`, 4.54%; in that of `Cc1ccoc1C(=O)Nc1cccc(Oc2ccccc2)c1`, 372% (active).
Next, `Cc1ccccc1NC(=O)C1CCCN(C(=O)NCc2ccccc2)C1` (centres undefined): -1.16%; `COc1ccc(C(=O)C2CCCN(C(=O)c3cc4nc(C)cc(C)n4n3)C2)cc1F` (centres undefined): -1.21%; `CCCCC/C=C/C1=CC(=O)C[C@H](c2ccc(Cl)cc2)C1`: -0.132%.
Consider `CCOc1ccccc1N(CC(=O)NC1CCCCC1)C(=O)CCCC(=O)Nc1ccccn1`, for which the growth rescue was 0.515%.
In the case of `Cc1cc(C)cc(N)c1` it was -0.449%.
Next, `CCc1ccc(NC(=O)NC(C)c2ccc3c(c2)OCO3)cc1` (centres undefined): 1.14%; `C=CCc1ccc(OCC(O)CN2CCN(Cc3ccccc3)CC2)c(OC)c1` (centres undefined): -0.721%; `Cc1c(C(=O)NCCN2C(=O)S/C(=C\c3cccs3)C2=O)cccc1[N+](=O)[O-]`: 0.66%.
In the case of `Cc1ccc(OCC(O)CN2CCN(CC(O)COc3ccc(C)cc3Cl)CC2)c(Cl)c1` (centres undefined) it was 65.8% (active); in that of `COc1ccc(OCC(O)CNCCNc2nccc(C(F)(F)F)n2)cc1` (centres undefined), 62.4% (active).
